Laboratory results as given in PubChem BioAssay AID1159580 (chemical genetic matrix, 2015).
The campaign covered roughly 5,500 compounds. About 2,000 (36%) were called active. About 18% were inconclusive and are not listed. Cut-off read from the data, not from the text of the source: active = normalized growth mostly below about 0.91 (no sharp cut-off); inconclusive = no clear call, values can overlap the other calls; inactive = mostly above about 0.92. This is one part of the list.

Test: chemical genetic growth profiling, strain panel (AID 1159580);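 note: tested at 20 µM; growth read once vehicle control cultures reached saturation at 30 °C; 1 = growth at the plate median or of vehicle wells; lower values mean less growth of the strain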
Conditions: growth OD

Measured: normalized growth

C[N+](C)(C)CC(O)CC(=O)O (stereo unspecified)
inactive: S. cerevisiae deletion strains, locus YKL009W, strain mrt4, active compounds read low 1.03 | S. cerevisiae deletion strains, locus YKL068W, active compounds read low 1 | S. cerevisiae deletion strains, locus YKL085W, strain MDH1 (second series), active compounds read low 1.02 | S. cerevisiae deletion strains, locus YKL085W, strain MDH1, active compounds read low 1.02 | S. cerevisiae deletion strains, locus YKL160W, strain elf1, active compounds read low 0.982 | S. cerevisiae deletion strains, locus YKL190W, strain CNB1, active compounds read low 1.01 | S. cerevisiae deletion strains, locus YKR001C, strain vps1, active compounds read low 0.993 | S. cerevisiae deletion strains, locus YKR026C, strain gcn3, active compounds read low 0.98 | S. cerevisiae deletion strains, locus YKR091W, strain srl3, active compounds read low 0.977 | S. cerevisiae deletion strains, locus YLL001W, strain dnm1, active compounds read low 0.975 | S. cerevisiae deletion strains, locus YLL026W, active compounds read low 0.991 | S. cerevisiae deletion strains, locus YLL041C, strain sdh2, active compounds read low 0.985 | S. cerevisiae deletion strains, locus YLR027C, strain aat2, active compounds read low 0.982 | S. cerevisiae deletion strains, locus YLR039C, strain RIC1, active compounds read low 1 | S. cerevisiae deletion strains, locus YLR058C, strain SHM2, active compounds read low 1.01 | S. cerevisiae deletion strains, locus YLR102C, strain apc9, active compounds read low 0.997 | S. cerevisiae deletion strains, locus YLR113W, strain HOG1, active compounds read low 0.994 | S. cerevisiae deletion strains, locus YLR221C, strain rsa3, active compounds read low 1.03 | S. cerevisiae deletion strains, locus YLR258W, strain gsy2, active compounds read low 0.981 | S. cerevisiae deletion strains, locus YLR262C, strain YPT6 (second series), active compounds read low 1.01 | S. cerevisiae deletion strains, locus YLR262C, strain YPT6, active compounds read low 1.02 | S. cerevisiae deletion strains, locus YLR268W, strain sec22, active compounds read low 0.992 | S. cerevisiae deletion strains, locus YLR320W, strain mms22, active compounds read low 0.978 | S. cerevisiae deletion strains, locus YLR330W, strain CHS5, active compounds read low 1.01 | S. cerevisiae deletion strains, locus YLR342W, strain FKS1 (second series), active compounds read low 0.996 | S. cerevisiae deletion strains, locus YLR342W, strain FKS1, active compounds read low 0.964 | S. cerevisiae deletion strains, locus YLR357W, strain rsc2, active compounds read low 0.988 | S. cerevisiae deletion strains, locus YLR370C, strain arc18, active compounds read low 0.973 | S. cerevisiae deletion strains, locus YLR371W, strain rom2, active compounds read low 0.999 | S. cerevisiae deletion strains, locus YLR384C, strain iki3, active compounds read low 0.967 | S. cerevisiae deletion strains, locus YLR418C, strain cdc73, active compounds read low 0.993 | S. cerevisiae deletion strains, locus YML016C, strain PPZ1, active compounds read low 1 | S. cerevisiae deletion strains, locus YML032C, strain rad52, active compounds read low 1 | S. cerevisiae deletion strains, locus YML120C, strain ndi1, active compounds read low 0.998 | S. cerevisiae deletion strains, locus YML124C, strain tub3, active compounds read low 1 | S. cerevisiae deletion strains, locus YMR058W, strain fet3, active compounds read low 0.991 | S. cerevisiae deletion strains, locus YMR078C, strain ctf18, active compounds read low 0.998 | S. cerevisiae deletion strains, locus YMR125W, strain sto1, active compounds read low 0.969 | S. cerevisiae deletion strains, locus YMR129W, active compounds read low 0.991 | S. cerevisiae deletion strains, locus YMR205C, strain PFK2, active compounds read low 0.989 | S. cerevisiae deletion strains, locus YMR223W, strain ubp8, active compounds read low 1.01 | S. cerevisiae deletion strains, locus YMR231W, strain pep5, active compounds read low 0.983 | S. cerevisiae deletion strains, locus YMR263W, strain SAP30, active compounds read low 1.01 | S. cerevisiae deletion strains, locus YMR307W, strain GAS1, active compounds read low 0.949 | S. cerevisiae deletion strains, locus YNL067W, strain RPL9B, active compounds read low 1 | S. cerevisiae deletion strains, locus YNL071W, strain lat1, active compounds read low 0.992 | S. cerevisiae deletion strains, locus YNL128W, strain TEP1, active compounds read low 1.01 | S. cerevisiae deletion strains, locus YNL153C, strain GIM3, active compounds read low 1.01 | S. cerevisiae deletion strains, locus YNL183C, strain NPR1, active compounds read low 0.922 | S. cerevisiae deletion strains, locus YNL209W, strain ssb2, active compounds read low 0.989 | S. cerevisiae deletion strains, locus YNL233W, strain BNI4, active compounds read low 1 | S. cerevisiae deletion strains, locus YNL248C, strain rpa49, active compounds read low 0.98 | S. cerevisiae deletion strains, locus YNL250W, strain rad50, active compounds read low 0.995 | S. cerevisiae deletion strains, locus YNL271C, strain bni1, active compounds read low 0.996 | S. cerevisiae deletion strains, locus YNL298W, strain CLA4, active compounds read low 0.984 | S. cerevisiae deletion strains, locus YNL307C, strain MCK1, active compounds read low 1.01 | S. cerevisiae deletion strains, locus YNL322C, strain KRE1 (second series), active compounds read low 0.963 | S. cerevisiae deletion strains, locus YNL322C, strain KRE1, active compounds read low 1 | S. cerevisiae deletion strains, locus YNR049C, strain mso1, active compounds read low 0.981 | S. cerevisiae deletion strains, locus YNR052C, strain pop2, active compounds read low 0.994 | S. cerevisiae deletion strains, locus YOL006C, strain TOP1, active compounds read low 1.03 | S. cerevisiae deletion strains, locus YOL012C, strain htz1 0.718 | S. cerevisiae deletion strains, locus YOL147C, strain pex11, active compounds read low 1.01 | S. cerevisiae deletion strains, locus YOR001W, strain rrp6, active compounds read low 0.999 | S. cerevisiae deletion strains, locus YOR061W, strain CKA2, active compounds read low 1.01 | S. cerevisiae deletion strains, locus YOR069W, strain VPS5, active compounds read low 1 | S. cerevisiae deletion strains, locus YOR070C, strain gyp1, active compounds read low 0.993 | S. cerevisiae deletion strains, locus YOR080W, strain dia2, active compounds read low 0.987 | S. cerevisiae deletion strains, locus YOR083W, strain WHI5, active compounds read low 0.989 | S. cerevisiae deletion strains, locus YOR106W, strain vam3, active compounds read low 0.968 | S. cerevisiae deletion strains, locus YOR136W, strain idh2, active compounds read low 0.991 | S. cerevisiae deletion strains, locus YOR144C, strain elg1, active compounds read low 1 | S. cerevisiae deletion strains, locus YOR184W, strain ser1, active compounds read low 1.01 | S. cerevisiae deletion strains, locus YOR231W, strain MKK1, active compounds read low 0.989 | S. cerevisiae deletion strains, locus YOR265W, strain rbl2, active compounds read low 0.996 | S. cerevisiae deletion strains, locus YOR270C, strain vph1, active compounds read low 1.01 | S. cerevisiae deletion strains, locus YOR290C, strain snf2, active compounds read low 0.977 | S. cerevisiae deletion strains, locus YOR316C, strain cot1, active compounds read low 1 | S. cerevisiae deletion strains, locus YPL051W, strain arl3, active compounds read low 0.982 | S. cerevisiae deletion strains, locus YPL055C, strain LGE1, active compounds read low 1.04 | S. cerevisiae deletion strains, locus YPL078C, strain atp4, active compounds read low 0.986 | S. cerevisiae deletion strains, locus YPL106C, strain sse1, active compounds read low 0.978 | S. cerevisiae deletion strains, locus YPL240C, strain hsp82, active compounds read low 1 | S. cerevisiae deletion strains, locus YPL241C, strain CIN2, active compounds read low 1 | S. cerevisiae deletion strains, locus YPL256C, strain CLN2, active compounds read low 0.983 | S. cerevisiae deletion strains, locus YPR119W, strain clb2, active compounds read low 0.988 | S. cerevisiae deletion strains, locus YPR141C, strain kar3, active compounds read low 0.995 | S. cerevisiae deletion strains, locus YPR163C, strain tif3, active compounds read low 0.994 | S. cerevisiae deletion strains, locus YPR167C, strain met16, active compounds read low 1 | S. cerevisiae deletion strains, strain wtn01, active compounds read low 0.989 | S. cerevisiae strains, strain wild type, active compounds read low 1.01
